Hit rate of the full screen: of about 220,000 compounds, about 3,300 (1.5%) were called active. This is one part of a sample in which actives are shown more often than they occur. A number with no mark means an inactive call.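 How the source made its calls: active means compounds that cut the protein-peptide binding signal by more than 50% relative to plate controls in a single-dose test; inactive means the rest.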
These compounds were tested against Induced myeloid leukemia cell differentiation protein Mcl-1 (Homo sapiens) (UniProt Q07820) (assay: Mcl-1/Noxa binding inhibitors, primary screen, biochemical, TR-FRET, 1536-well (AID 1022;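 further: His-tagged Mcl-1 with rhodamine Noxa BH3 peptide and terbium anti-His antibody; 0% = Mcl-1 plus Noxa peptide wells and 100% = peptide-only wells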)). Settings: TR-FRET Mcl-1/Noxa peptide binding, 2 h; at 21.7 µM; stronger effect = higher value.
Induced myeloid leukemia cell differentiation protein Mcl-1 (Homo sapiens), sequence (Q07820 whole entry, looked up): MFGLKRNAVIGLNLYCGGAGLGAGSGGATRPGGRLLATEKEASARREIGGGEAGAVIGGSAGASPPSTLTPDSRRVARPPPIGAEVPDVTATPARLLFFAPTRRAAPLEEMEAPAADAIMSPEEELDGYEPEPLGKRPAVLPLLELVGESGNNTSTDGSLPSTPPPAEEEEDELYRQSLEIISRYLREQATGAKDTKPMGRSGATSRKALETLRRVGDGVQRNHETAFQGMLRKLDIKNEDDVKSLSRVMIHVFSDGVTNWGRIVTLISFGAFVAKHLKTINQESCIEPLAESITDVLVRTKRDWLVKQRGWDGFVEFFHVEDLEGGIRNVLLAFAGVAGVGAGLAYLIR
Work on `C/C=C/C(=O)Nc1ccc(N2CCN(c3ccc(C(F)(F)F)cn3)CC2)nc1` yielded an inhibition of 4.65%. `CN(C)c1cc(-c2ccc(F)cc2)oc(=O)c1Cl` was tested, and the inhibition was 11.2%. `COc1ccc(OCCC(=O)c2ccc(OC)cc2)cc1` was tested, and the inhibition was 16.6%. With `CSC1=N/C(=C\c2ccc3c(c2)OCO3)C(=O)S1` the inhibition was 5.49%. `O=C1CSC(=S)N1/N=C/c1ccc(O)c([N+](=O)[O-])c1` was tested, and the inhibition was 85.6% (active). In the case of `COc1ccc(NC(=O)/C(C#N)=C\c2cc(OC)c(OCc3ccc(C(=O)O)cc3)cc2Br)cc1`, the inhibition was 61.8% (active). `CCOC(=O)C1=NN(c2ccc(Cl)cc2)/C(=C/C2=NCCc3cc(OC)c(OC)cc32)S1` showed an inhibition of 1.42%. With `O=C(O)CC1=C(Nc2ccccc2)C(=O)N(c2ccccc2)C1c1ccc(Cl)cc1` (stereo unspecified) the inhibition was -6.85%. `COc1ccc(OC)c(C(=O)c2ccc(Cl)cc2)c1` was tested, and the inhibition was 6.99%. Work on `CC(CCO)Nc1nc2c([nH]1)c(=O)n(C)c(=O)n2C` (stereo unspecified) yielded an inhibition of -3.43%. Work on `O=c1c(-c2ccc(Cl)cc2)[n+]([O-])c2ccccc2n1OCc1nc2ccccc2[nH]1` yielded an inhibition of -16.2%. `Cc1cc(=O)[nH]c(=S)[nH]1` was tested, and the inhibition was 4.28%. For `O=C(c1ccc(F)cc1)C1CCN(Cc2cn[nH]c2-c2ccccc2)CC1`, the inhibition was -14.2%. `O=c1c(-c2ccccc2)coc2cc(O)ccc12` showed an inhibition of 3.79%. `CN(C)CCCNC(=O)c1ccc2[nH]c3ccccc3c2c1` gave an inhibition of 3.04%. For `O=C(Nc1ccccc1)Nc1nnc(COc2ccccc2F)s1`, the inhibition was 23.7%. `Cc1ccc(CSc2nnc(-c3cnccn3)n2C)cc1` showed an inhibition of 2.82%. Work on `O=C1NC[C@@H](Cc2ccc(O)cc2)N(CCc2cccc(F)c2)C1=O` yielded an inhibition of 6.16%. In the case of `CC(C)(C)NC(=O)Cn1cnc2cc([N+](=O)[O-])ccc2c1=O`, the inhibition was 27.1%. `COC(=O)c1ccc(S(=O)(=O)NCc2ccccc2)n1C` gave an inhibition of 8.72%. With `CCc1nnc(NC(=O)c2cccc(S(=O)(=O)N(C)c3ccc(OC)cc3)c2)s1` the inhibition was 10.9%. `CC(C)Cc1nc(Cl)c(C#N)c2c1CCC2` gave an inhibition of 1.09%. Work on `COc1ccc(/C=N/n2nnnc2N)cc1OC` yielded an inhibition of -6.77%. With `CCOC(=O)c1cnc2[nH]c3ccccc3n2c1=O` the inhibition was 22%. Compound `Cc1cc(C)n(C(=O)c2ccc(S(=O)(=O)N3CCCC3)cc2)n1` has an inhibition of 7.15%. With `Cc1ccc(-c2n[nH]c(=S)n2/N=C/c2cc3c(cc2[N+](=O)[O-])OCO3)cc1` the inhibition was 63.6% (active). Compound `COc1ccc(OC)c(C(c2nnnn2C(C)(C)C)N2CCc3ccccc3C2)c1` (stereo unspecified) has an inhibition of 23.3%. `CC(C)n1c(CN2CCN(Cc3ccccc3)CC2)nc2ccccc21` gave an inhibition of 24.8%. In the case of `C=CCNC(=O)CSc1nc2scc(-c3ccco3)c2c(=O)n1CC=C`, the inhibition was 8.55%. Compound `O=C(CN1CCOCC1)N/N=C/c1ccc(-c2ccc(Br)cc2)o1` has an inhibition of 10.4%. `CCOC(=O)c1ccc(S(=O)(=O)N(CCO)Cc2cc3cc(OC)c(OC)cc3[nH]c2=O)cc1` showed an inhibition of -2.09%. In the case of `CCc1nnc(NC(=O)c2sc3nc(C)cc(COC)c3c2N)s1`, the inhibition was 22.4%. `Cc1c(C)c(C)c2[nH]c(=S)[nH]c2c1C` was tested, and the inhibition was 2.53%. `Nc1ncc(-c2cc3ccccc3oc2=O)s1` showed an inhibition of 21.7%. With `COc1cc2c3c(c1)/C(=C1/SC(=S)NC1=O)C(=O)N3C(C)(C)C=C2C` the inhibition was 64% (active). In the case of `C=C(C)C(=O)Nc1cccc(C2=NOC3(C2)C[C@H](C(N)=O)N(C(=O)C(c2ccccc2)c2ccccc2)C3)c1` (stereo partly specified), the inhibition was 79.5% (active). `COc1ccc(COCCN2CCN(S(=O)(=O)c3ccccc3)CCC2=O)cc1` showed an inhibition of 4.91%. `CN(C)S(=O)(=O)c1ccc(C(=O)NCC(C)(C)N2CCOCC2)cc1` was tested, and the inhibition was 7.92%. In the case of `Cc1cc(N2CCN(c3ccc(F)cc3)CC2)n2ncnc2n1`, the inhibition was -1.64%. `O=c1[nH]c(=S)[nH]c2[nH]c(=S)[nH]c12` was tested, and the inhibition was 95.1% (active). In the case of `O=C(NCCc1c[nH]c2ccc(Cl)cc12)c1ccc([N+](=O)[O-])cc1`, the inhibition was 27.8%. `CCOC(=O)c1cn[nH]c1NC(=S)Nc1ccccc1` gave an inhibition of 18.3%. For `O=C(O)Cc1sc(-c2ccc(C(=O)O)cc2)nc1-c1ccccc1`, the inhibition was 15.3%. `O=C(/C=C/c1ccccc1[N+](=O)[O-])OC1CCCCC1=O` (stereo unspecified) gave an inhibition of 5.64%. `Cc1ccc(C2C3=C(Nc4[nH]n(-c5ccccc5)c(=O)c42)c2ccccc2C3=O)cc1` (stereo unspecified) was tested, and the inhibition was 69% (active). Compound `Cc1ccc(-c2cc(C(=O)Nc3nn[nH]n3)c3ccccc3n2)c(C)c1` has an inhibition of 10.4%. `COc1cc(OC)c(-n2c(C)cc(C=O)c2C)cc1Cl` was tested, and the inhibition was 13.7%. For `Cc1ccc(-c2nn(-c3ccccc3)cc2/C=C/C(=O)Nc2cccc(S(N)(=O)=O)c2)cc1`, the inhibition was 7.42%. For `CCN1C(=O)/C(=c2\s/c(=C3\Sc4ccccc4N3C)c(=O)n2C)N(C)C1=S`, the inhibition was 46.4%. `c1ccc(CSc2nnc(-c3ccco3)c(-c3ccco3)n2)cc1` was tested, and the inhibition was 108% (active). With `C/C(=N/Nc1nc(-c2ccccc2)c(CC(=O)O)s1)c1ccccc1` the inhibition was 55.8% (active). Work on `Cn1cccc1/C=C1\SC(=S)N(NC(=O)c2ccc(Cl)cc2)C1=O` yielded an inhibition of 18.5%. `COc1cc(/C=N/Nc2nn3cnnc3c3ccccc23)cc(OC)c1OC` was tested, and the inhibition was 52.5% (active). For `Cc1ccc(Nc2nnc(SCC(=O)c3cc4ccccc4o3)s2)cc1C`, the inhibition was 24.3%. In the case of `Cc1ccc(-c2ccc(/C=C(\C#N)C(N)=S)o2)c([N+](=O)[O-])c1`, the inhibition was 58.2% (active). `O=C(NC1CCCCC1)N1CCc2[nH]c3ccccc3c2C1` was tested, and the inhibition was -13%. `CC(O)c1nc2c(c(=O)n(C)c(=O)n2C)n1C` (stereo unspecified) showed an inhibition of -1.58%. Compound `COc1cc(C(F)(F)F)nc2c(Br)c(C(C)(C)C)nn12` has an inhibition of 7.39%. `CCOC(=O)c1sc2nc(C)[nH]c(=O)c2c1C` showed an inhibition of -7.23%. With `CS(=O)(=O)c1ccc2c(c1)SC1=NC(=O)/C(=C/c3ccco3)C(=N)N12` the inhibition was 103% (active). For `CCN(CC)C(=O)C(=O)Nc1cccc(Br)c1`, the inhibition was -12.2%.

Reference: PubChem BioAssay AID1022 (Emory University Molecular Libraries Screening Center, 2008)
